Where “and” joins values, the source holds several entries; their conditions need not be identical. Equal entries are not always repeated. Inconclusive results are not listed. Where a call stands in place of a potency, no number is given. Calls of active or inactive are those of the source. Calls come from the whole dose curve; as a rule, active = well fitted inhibition curve with a large enough effect in the repeat runs; inconclusive = weak or mixed curves; inactive = flat fitted curve, though single readings scatter.
test: qHTS assay to identify small molecule HDAC inhibitors (AID 1259364); settings: HCT-116 HDAC-Glo I/II luminescence, 2 h; series mostly up to 92.4 µM; note: nearly all actives have a fitted effect of over 45% in size; for activity change, negative = inhibition: top concentration of the series differs between compounds
Text: U.S. Tox21 Program National Center for Advancing Translational Sciences [NCATS] NIH Chemical Genomics Center [NCGC] U.S. Environmental Protection Agency [EPA] National Institutes of Environmental Health Sciences [NIEHS] National Toxicology Program [NTP] U.S. Food and Drug Administration [FDA] Tox21 Assay Overview: Histone deacetylases (HDACs) are a group of epigenetic enzymes that regulate gene expression by histone deacetylation. HDACs are capable of introducing epigenetic modifications and such aberrations contribute to the onset and progression of several human diseases, thus making HDACs a popular therapeutic target. For identifying endogenous class I/II HDAC inhibitors a homogenous, luminogenic HDAC I/II cell based assay was used to measure the relative activity of class I and II HDACs from cells. Wild type HCT-116 cells were used to screen Tox21 libraries for identifying class I/II HDAC inhibitors.
Tox21 Assay Protocol Summary: HCT-116 cells were dispensed at 1,500 per well in 5uL of culture medium into white solid bottom 1536-well plates (Greiner Bio-One, Monroe, NC) using a Multidrop Combi (Thermo Scientific, Waltham, MA) dispenser. The assay plates were incubated at 37 C and 5% CO2 for an overnight, and then 23nL of compounds dissolved in DMSO and positive control were transferred using a Pintool station (Wako, San Diego, CA). The assay plates were incubated at 37C and 5% CO2 for 2hr. After compound treatment, 4uL of HDAC-Glo reagent (Promega Corporation, Madison, WI) was added to each well of the assay plates using Flying Reagent Dispenser (FRD, Aurora Discovery, San Diego, CA) and incubated the assay plates at room temperature for 30min. The luminescence signal was quantified using a ViewLux plate reader (Perkin Elmer, Shelton, CT).
Potency is the fitted concentration of half-maximal effect.

Row | Structure (SMILES) | Potency | activity change, negative = inhibition
1 | NC(=O)Nc1ccccc1 | inactive | 
2 | CC1(C)C(O)C(C)(C)C1O (stereo not given) | inactive | 
3 | C=COCC1CCC(CO)CC1 (stereo not given) | inactive | 
4 | CO/N=C(/C(=O)N[C@@H]1C(=O)N2C(C(=O)OCOC(=O)C(C)(C)C)=C(C)CS[C@H]12)c1csc(N)n1 | inactive | 
5 | O=c1cc(-c2ccccc2)oc2ccccc12 | 24.3 µM (active) and 17.6 µM (active) | 
6 | CCOC(=O)Nc1ccc(NCc2ccc(F)cc2)nc1N | inactive | 
7 | NC(=O)c1cn(Cc2c(F)cccc2F)nn1 | inactive | 
8 | C=C[Si](OC(=C)C)(OC(=C)C)OC(=C)C | inactive | 
9 | CN1CCC(=C2c3ccccc3CC(=O)c3sccc32)CC1 | inactive | 
10 | Nc1ccccc1S(=O)(=O)O | inactive | 
11 | Cc1ccc(C#N)cc1 | inactive | 
12 | O=C1CCCCCCCCCCCN1 | inactive | 
13 | CC(=O)CC(C)(C)C1CCCCC1 | inactive | 
14 | COc1ccccc1OCC(O)CN1CCN(CC(=O)Nc2c(C)cccc2C)CC1 (stereo not given) | inactive | 
15 | OCCCC1CCCCC1 | inactive | 
16 | Cc1cccc(C)c1NC(=O)C(C)N (stereo not given) | inactive | 
17 | COC(=O)CC(C)=O | inactive | 
18 | NC(=O)c1ccc(N)cc1 | inactive | 
19 | CC[N+](C)(C)c1cccc(O)c1 | inactive | 
20 | CC(C)NCCCC1(C(N)=O)c2ccccc2-c2ccccc21 | inactive | 

Row | Structure (SMILES) | Potency | activity change, negative = inhibition
21 | CCOC(=O)CCC(C)=O | inactive | 
22 | Nc1c[n+](N2CCOCC2)no1 | inactive | 
23 | O=C1CC2CC1C1CCCC21 (stereo not given) | inactive | 
24 | Cc1cccn2c(=O)c(-c3nnn[nH]3)cnc12 |  | -1.21% [at 19 µM] (inactive)
25 | N=C(N)c1ccccc1 | inactive | 
26 | C=C(C)C(=O)OCCCCCCCC(C)C | inactive | 
27 | C[N+](C)(C)CC(O)CC(=O)[O-] (stereo not given) | inactive | 
28 | CC(C)OC(=O)c1ccccc1 | inactive | 
29 | Cc1ccc(Cl)cc1Cl | inactive | 
30 | CCc1cccc2c(CCO)c[nH]c12 | inactive | 
31 | CCCCCCCCCCCCCC=O |  | -0.0684% [at 8.39 µM] (inactive)
32 | COC(C)(C)CCCC(C)CC=O (stereo not given) | inactive | 
33 | O=Cc1cccc([N+](=O)[O-])c1 | inactive | 
34 | FC(F)OC(Cl)C(F)(F)F (stereo not given) | inactive | 
35 | ClC(Cl)(Br)Br | inactive | 
36 | CCN(CC)CCNC(=O)c1cc(S(C)(=O)=O)ccc1OC | inactive | 
37 | CCN1CCC[C@H]1CNC(=O)c1cc(S(N)(=O)=O)ccc1OC | inactive | 
38 | N[C@H]1CN(c2c(F)cc3c(=O)c(C(=O)O)cn(C4C[C@H]4F)c3c2Cl)CC12CC2 (stereo not given in full) | inactive | 
39 | CCOC(=O)[C@H](CCc1ccccc1)N[C@@H](C)C(=O)N1[C@H](C(=O)O)C[C@@H]2CCC[C@@H]21 | inactive | 
40 | COC(=O)[C@@H](N)Cc1ccc(O)c(O)c1 | inactive | 
